Mot1-301 SUMO – inhibitors of SUMOylation pathway: yeast Mot1-301 growth rescue | S. cerevisiae Mot1-301 growth rescue, ATP luminescence, 38.5C; percent above DMSO median, 100 means doubled | growth rescue, % at 18.8 µM | actives 1% (n = 320,000) | AID 2716;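 active = every valid replicate shows activation above 250% relative to neutral control wells; inactive = the rest, any valid replicate at or below 250%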;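 note: OY570 slx delta 5 strain wells were the positive control but not used for scaling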
CASP6 VEID inh – blocks human caspase-6 cleavage activity. P55212. purified caspase-6, Z-VEID-R110 cleavage fluorescence. inhibition, % at 12.5 µM. actives 0.53% (n = 350,000);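 active = mean inhibition across replicates at least about 35%, with every replicate also reaching that limit, limit read from the data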;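 note: 0% = median of neutral control wells and 100% = no fluorescence left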
NSD2 inh – blocks human histone methyltransferase NSD2; actives 0.54% (n = 310,000); NSD2 peptide methylation, AlphaScreen, 120 min; inhibition, % at 12.5 µM; in the data active = inhibition above about 50%
ALR inh – human ALR oxidase inhibition via reduced H2O2. purified ALR, DTT oxidation, H2O2 HRP-luminol luminescence. actives 3.8% (n = 290,000). inhibition, % (test concentration not listed). P55789. AID 485317;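 active = mean replicate inhibition above about 79%, with every replicate also reaching it, limit read from the data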
Glyco luc inh – blocks N-linked glycosylation in D54 reporter cells; D54 ERlucT glycosylation luciferase reporter, 24 h; percent of 100 nM tunicamycin response; reporter increase, % at 12.5 µM; actives 0.23% (n = 360,000); AID 588692;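 active = mean luciferase reporter signal, scaled so untreated is 0 and the glycosylation-blocking control 100, at or above a set limit in every replicate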;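 note: luciferase carries N-glycosylation sites so blocking glycosylation raises the light; 0% = median of neutral control wells and 100% = median of 100 nM tunicamycin wells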
CDK5 p35 inh – blocks human CDK5/p35 kinase activity; Recombinant CDK5/p35, ADP-Glo luminescence, 60 min; inhibition, % at 10 µM; actives 0.01% (n = 330,000); AID 488839;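 active = highest replicate inhibition of at least 50% and at least 75% of replicates reaching 50%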;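 note: plate controls were DMSO neutral control for no effect and GW8510 at 10 µM for full effect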
* marks the source's active call; other numbers are inactive results; ? = inconclusive; . = not tested or not shown. In the library only some 3.9% were active in any assay of this set; here they are far more common.

SMILES	Mot1-301 SUMO	CASP6 VEID inh	NSD2 inh	ALR inh	Glyco luc inh	CDK5 p35 inh
C[C@@H]1CN([C@@H](C)CO)C(=O)c2cc(NC(=O)CCCN(C)C)ccc2O[C@H]1CN(C)Cc1ccc(Oc2ccccc2)cc1	.	-38.1	.	.	.	.
O=C(Nc1c2c(nc3ccccc13)CCCC2)c1ccccc1Cl	-18.7	2.6	-3.4	-6.6	-0.5	-0.2
CCc1ccccc1NC(=O)CSc1nc(C)c(C)o1	6.0	-1.2	4.4	98.8*	.	-2.9
Cc1nn(-c2ccccc2)c2c1P(=O)(O)/C(=C1\N(C)c3ccccc3C1(C)C)C=N2	3.3	39.7*	-4.1	-6.3	1.1	-1.1
CCOC(=O)CN(C(=O)CSc1nnc(CNc2ccc(C)cc2C)o1)c1ccccc1	4.9	1.4	-0.3	96.4*	-2.0	-1.5
C[C@H]1CN([C@@H](C)CO)C(=O)c2ccccc2-c2ccccc2CO[C@H]1CN(C)Cc1ccc2c(c1)OCO2	.	0.9	.	.	.	.
CCCNC(=O)N(C)C[C@H]1Oc2ncc(-c3ccc(F)cc3)cc2C(=O)N([C@@H](C)CO)C[C@H]1C	.	1.7	.	.	.	.
O=C(NCc1ccco1)c1c2c(nc3ccccc13)CCC2	-16.6	.	-3.0	-8.3	-0.6	-1.1
CO[C@@H]1CN(C)C(=O)c2ccc(NS(C)(=O)=O)cc2OC[C@@H](C)N(Cc2ccccc2)C[C@@H]1C	.	-0.6	.	.	.	.
COc1cc2c(cc1NC(=O)c1ccncc1)oc1ccccc12	289.8	.	-0.8	-5.5	2.4	-0.4
CCOC(=O)C1=C(CS(=O)(=O)c2ccc(C)cc2)NC(=O)NC1c1cc(OC)c(O)c(OC)c1 (configuration not stated)	22.5	0.2	-5.9	-25.4	6.0	-1.6
Cc1cc(C)nc(SCC(=O)Nc2ccc(N3CCOCC3)cc2)n1	-2.4	.	-5.6	98.2*	1.5	-1.0
CC(C)(C)NC(=O)NC(=O)CN1CCN(c2ccc(O)cc2)CC1	-8.9	-1.6	3.7	94.1*	-1.8	-0.5
CCNc1nc(CC)nc2c1oc1ccccc12	0.2	.	-0.1	-3.0	3.4	2.9
COc1ccc(C(=O)NC(=S)NNC(=O)c2ccc(C)cc2)cc1	-15.5	-0.2	2.3	0.5	0.5	0.7
CCN(CC)c1ccc(NC(=O)CN2CCN(CC(=O)Nc3ccc(OC)cc3)CC2)cc1	17.2	0.4	-1.1	?	-4.4	2.8
COc1ccc(C(=O)CC(SCC(NC(C)=O)C(=O)O)c2ccc(Cl)cc2)cc1OC (configuration not stated)	2.4	4.6	6.4	91.6*	33.2*	-0.6
Cc1ccc(S(=O)(=O)N(C)C[C@@H]2OCCCC[C@@H](C)Oc3ccc(NS(=O)(=O)c4cn(C)cn4)cc3C(=O)N([C@H](C)CO)C[C@@H]2C)cc1	.	1.1	.	.	.	.
CC(Oc1ccc(Cl)cc1)C(=O)NNC(=S)NC(=O)c1ccco1 (configuration not stated)	3.7	2.6	0.2	97.8*	2.7	-0.2
COc1ccc(-c2cnc3c(c2)C(=O)N([C@@H](C)CO)C[C@H](C)[C@@H](CN(C)C)O3)cc1	.	-3.4	.	.	.	.
CC(=O)N(C1=C(N2CCOCC2)C(=O)c2ccccc2C1=O)c1ccc(C(=O)O)cc1	4.4	70.4*	48.4	-15.7	-11.2	-8.2
C/C(=C1/SC(=S)N(CCC(=O)O)C1=O)c1ccc(O)cc1	.	.	5.6	98.2*	-2.8	1.6

Compound activity from PubChem.
